# Source: the supplement of paper PMC6555819
# Legend:
# Experiment in all cases: PBM binding z-score (relative to random genomic background probes); higher = stronger binding; sequences stand for … in GC…GCGATTGACAGCGTAGAATGAAGG
# [1] = system: FXR:RXRa (NR concentration 270 nM, RXRa partner concentration 90 nM)
# Procedure, shortened: (§1)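 For binding z-scores, the reference was random background probes on custom Agilent 4×180K protein-binding microarrays. These arrays were incubated 1 h with ligand-free nuclear receptor dimers in PBS pH 7.4, 2% milk, 0.02% Triton X-100, 1 mM DTT, 0.2 mg/mL BSA and 0.4 mg/ml salmon testes DNA. Fluorescence was scanned after antibody detection of each partner (one per run) and regression-normalized.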
# [2] = system: LXRa:RXRa (NR concentration 270 nM, RXRa partner concentration 90 nM)
# Procedure, shortened: as §1
# [3] = system: LXRa homodimer (NR concentration 270 nM)
# Procedure, shortened: as §1
# [4] = system: LXRb:RXRa (NR concentration 270 nM, RXRa partner concentration 90 nM)
# Procedure, shortened: as §1
# [5] = system: LXRb homodimer (NR concentration 270 nM)
# Procedure, shortened: as §1
# [6] = system: PPARa:RXRa (NR concentration 270 nM, RXRa partner concentration 90 nM)
# Procedure, shortened: as §1
# [7] = system: PPARg:RXRa (NR concentration 180 nM, RXRa partner concentration 90 nM)
# Procedure, shortened: as §1
# [8] = system: PPARg:RXRa 270nM:90nM, anti-RXR (NR concentration 270 nM, RXRa partner concentration 90 nM)
# Procedure, shortened: as §1
# [9] = system: PPARg:RXRa 30nM:10nM, anti-RXR (NR concentration 30 nM, RXRa partner concentration 10 nM)
# Procedure, shortened: as §1
# [10] = system: PPARg:RXRa 90nM:30nM, anti-RXR (NR concentration 90 nM, RXRa partner concentration 30 nM)
# Procedure, shortened: as §1
Sequence,PBM binding z-score [1],PBM binding z-score [2],PBM binding z-score [3],PBM binding z-score [4],PBM binding z-score [5],PBM binding z-score [6],PBM binding z-score [7],PBM binding z-score [8],PBM binding z-score [9],PBM binding z-score [10]
GCTACTAGGTCAACTGATGGTCAGCTAAAGCTCG,4.07,3.11,0.488,2.22,0.314,4.47,7.27,6.19,3.31,5.71
TCAGAAAGGTGAAGGTAACTCAGGTACGCAGTCG,1.82,2.61,0.105,1.67,-0.156,2.97,1.75,3.44,4.63,4.04
CCTACTGTGCCAAAAAGGTCATTGATGCCGATAA,4.4,4.59,4.4,4.55,1.59,4.73,3.18,3.69,1.41,3
TAGCCTAGGTCATGGGCAAGTATACCACGCGAAC,4.43,3.35,0.241,2.46,-0.306,4.37,3.93,3.3,0.879,2.22
ACTTACGGGTCAACGAGGTTATAGCCCGCGTATA,6.28,4.99,0.779,4.32,0.557,5.47,4.98,5.37,2.01,4.01
CCTTTCGGGTCACTGACAGGTTATAGCATTTGGA,5.71,4.35,0.279,3.33,0.0515,5.09,3.95,4.25,1.43,3.06
AGAATCAGGTTAAGATCAGGGAAACAGAATACAT,0.729,0.662,0.295,0.799,0.474,1.68,1.18,1.05,0.692,0.624
TCTTGTAGTTCAATAGAGGTTAAGAAAGTGCGCT,2.33,5.37,2.45,3.06,0.28,2.28,-0.0212,1.83,2.94,2.06
CTCGAAAGGTCGTGCTCATGTGAGTATACCAAAC,5.17,3.72,0.36,3.54,0.234,5.08,2.86,3.9,0.836,2.6
GATACATGGTCAGCTAGAGGCCAGAGTATGGAAA,-0.242,-0.822,-0.541,-0.77,-1.11,-0.488,0.533,-0.14,-0.161,-0.183
TAGCCTCGGTCATGCGGGCCAGTATAGTGTCGGC,0.522,0.28,-0.0554,-0.734,-0.472,-0.0733,-0.325,-0.494,-0.587,-0.372
GTTCCAAGGTGAATAGGTCGTTGATGAGTAGGCG,1.29,0.977,-0.00758,0.642,0.0158,2.24,1.16,1.94,0.65,1.07
AGTCAAAGTTCACTAGGAAACGTAAGATTCAGCT,5.38,5.47,2.41,2.89,0.822,4.1,5.8,6.01,2.93,5.11
